Data reported in paper PMC7862700, “An all-to-all approach to the identification of sequence-specific readers for epigenetic DNA modifications on cytosine”.

Key:
Experiment in all cases: DAPPL (digital affinity profiling via proximity ligation, sequencing); 10 mM Tris-HCl pH 7.5, 50 mM NaCl, 1 mM DTT, 4% glycerol, room temperature, 30 min; GST-TFs on glutathione beads, 16-mer random dsDNA library, 0.1% formaldehyde crosslink after washing; high values mean tight binding
Settings in all cases: protein: recombinant; tags: N-terminal GST; dsDNA, one strand shown
ERF = target: T1, ERF (Homo sapiens, UniProt P50548 1-548)
T1 sequence: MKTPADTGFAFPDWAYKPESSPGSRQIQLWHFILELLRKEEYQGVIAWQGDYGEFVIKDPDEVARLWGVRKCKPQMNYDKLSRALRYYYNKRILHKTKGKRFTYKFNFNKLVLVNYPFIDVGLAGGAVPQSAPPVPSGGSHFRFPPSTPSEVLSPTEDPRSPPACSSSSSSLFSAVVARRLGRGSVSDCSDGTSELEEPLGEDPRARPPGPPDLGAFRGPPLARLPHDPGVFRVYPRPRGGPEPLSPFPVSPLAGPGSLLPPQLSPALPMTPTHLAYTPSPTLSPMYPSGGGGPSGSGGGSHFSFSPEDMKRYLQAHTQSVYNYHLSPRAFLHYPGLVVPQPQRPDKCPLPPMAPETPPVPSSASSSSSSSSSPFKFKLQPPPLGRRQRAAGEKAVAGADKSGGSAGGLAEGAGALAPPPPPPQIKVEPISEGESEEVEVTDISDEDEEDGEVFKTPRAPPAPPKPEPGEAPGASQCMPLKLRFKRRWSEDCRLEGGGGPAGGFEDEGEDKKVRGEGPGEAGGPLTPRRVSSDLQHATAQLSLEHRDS
Method in brief: (§1)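 GST fusions of human transcription factors were expressed in yeast and captured with glutathione beads. Once given DNA barcodes and pooled alongside a tag-only sample, they were incubated for 30 min at room temperature with 200 nmole of a random double-stranded 16-mer DNA library in Tris/NaCl/DTT/glycerol buffer, then washed, crosslinked (0.1% formaldehyde), proximity-ligated, PCR-amplified and sequenced on an Illumina NextSeq500. The binding signal of each hexamer is its read frequency for a factor divided by its frequency for the tag-only sample.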

ETV3L = target: T2, ETV3L (Homo sapiens, UniProt Q6ZN32 1-361)
T2 sequence: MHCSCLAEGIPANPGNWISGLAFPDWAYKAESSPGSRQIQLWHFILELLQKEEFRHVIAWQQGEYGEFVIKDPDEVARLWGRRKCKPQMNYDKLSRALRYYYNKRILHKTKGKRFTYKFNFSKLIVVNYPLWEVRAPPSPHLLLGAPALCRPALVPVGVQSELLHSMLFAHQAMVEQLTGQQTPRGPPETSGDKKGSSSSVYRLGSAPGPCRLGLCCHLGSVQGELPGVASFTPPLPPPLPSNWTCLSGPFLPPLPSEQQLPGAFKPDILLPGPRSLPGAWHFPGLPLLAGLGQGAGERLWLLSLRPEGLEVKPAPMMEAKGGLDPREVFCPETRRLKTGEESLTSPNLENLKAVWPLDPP
Method in brief: as §1

ETS2 = target: T3, ETS2 (Homo sapiens, UniProt P15036 1-469)
T3 sequence: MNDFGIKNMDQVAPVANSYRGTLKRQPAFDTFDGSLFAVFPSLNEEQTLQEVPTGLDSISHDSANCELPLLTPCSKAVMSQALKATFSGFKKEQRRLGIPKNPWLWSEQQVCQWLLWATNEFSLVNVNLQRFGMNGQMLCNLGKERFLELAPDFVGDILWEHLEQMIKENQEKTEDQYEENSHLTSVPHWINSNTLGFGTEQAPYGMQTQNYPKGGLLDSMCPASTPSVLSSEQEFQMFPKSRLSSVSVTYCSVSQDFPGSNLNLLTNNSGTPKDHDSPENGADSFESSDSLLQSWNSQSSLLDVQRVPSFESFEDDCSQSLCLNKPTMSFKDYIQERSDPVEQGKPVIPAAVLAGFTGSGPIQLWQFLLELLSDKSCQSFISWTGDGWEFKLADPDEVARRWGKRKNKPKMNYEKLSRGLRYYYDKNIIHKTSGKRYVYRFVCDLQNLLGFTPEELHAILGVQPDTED
Method in brief: as §1

SPDEF = target: T4, SPDEF (Homo sapiens, UniProt O95238 1-335)
T4 sequence: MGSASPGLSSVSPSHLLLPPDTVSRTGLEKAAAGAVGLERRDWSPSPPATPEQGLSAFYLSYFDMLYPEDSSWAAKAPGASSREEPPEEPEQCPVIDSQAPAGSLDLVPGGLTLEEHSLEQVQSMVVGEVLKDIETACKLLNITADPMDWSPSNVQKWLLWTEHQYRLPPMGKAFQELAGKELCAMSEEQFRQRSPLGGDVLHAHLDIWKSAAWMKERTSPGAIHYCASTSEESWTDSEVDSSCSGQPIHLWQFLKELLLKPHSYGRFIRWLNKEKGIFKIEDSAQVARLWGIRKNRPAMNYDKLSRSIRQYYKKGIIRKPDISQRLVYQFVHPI
Method in brief: as §1

ETV7 = target: T5, ETV7 (Homo sapiens, UniProt Q9Y603 1-341)
T5 sequence: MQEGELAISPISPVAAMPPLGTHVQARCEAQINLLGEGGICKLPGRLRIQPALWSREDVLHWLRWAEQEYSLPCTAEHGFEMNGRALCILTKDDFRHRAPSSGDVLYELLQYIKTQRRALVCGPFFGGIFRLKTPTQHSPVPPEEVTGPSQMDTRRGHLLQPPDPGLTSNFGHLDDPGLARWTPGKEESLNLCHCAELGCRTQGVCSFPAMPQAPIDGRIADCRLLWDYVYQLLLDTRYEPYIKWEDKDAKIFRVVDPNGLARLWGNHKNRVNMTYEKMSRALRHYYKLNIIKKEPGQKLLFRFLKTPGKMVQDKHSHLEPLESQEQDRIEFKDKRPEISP
Method in brief: as §1

ELF5 = target: T6, ELF5 (Homo sapiens, UniProt Q9UKW6-2 1-255)
T6 sequence: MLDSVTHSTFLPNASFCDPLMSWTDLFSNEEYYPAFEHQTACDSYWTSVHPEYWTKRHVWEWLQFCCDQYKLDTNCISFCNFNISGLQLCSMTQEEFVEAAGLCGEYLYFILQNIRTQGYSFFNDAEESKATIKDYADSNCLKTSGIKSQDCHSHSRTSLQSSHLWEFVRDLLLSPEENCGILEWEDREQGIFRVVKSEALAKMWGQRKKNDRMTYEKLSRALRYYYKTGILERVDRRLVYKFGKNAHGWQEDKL
Method in brief: as §1

ETV3 = target: T7, ETV3 (Homo sapiens, UniProt P41162-2 1-143)
T7 sequence: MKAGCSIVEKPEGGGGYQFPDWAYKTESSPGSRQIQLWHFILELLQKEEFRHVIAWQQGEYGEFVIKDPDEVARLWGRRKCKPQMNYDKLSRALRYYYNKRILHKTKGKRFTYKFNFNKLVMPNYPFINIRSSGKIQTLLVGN
Method in brief: as §1

ETV6 = ETV6 (Homo sapiens, UniProt P41212 1-452)
Chain of ETV6 (P41212 whole entry): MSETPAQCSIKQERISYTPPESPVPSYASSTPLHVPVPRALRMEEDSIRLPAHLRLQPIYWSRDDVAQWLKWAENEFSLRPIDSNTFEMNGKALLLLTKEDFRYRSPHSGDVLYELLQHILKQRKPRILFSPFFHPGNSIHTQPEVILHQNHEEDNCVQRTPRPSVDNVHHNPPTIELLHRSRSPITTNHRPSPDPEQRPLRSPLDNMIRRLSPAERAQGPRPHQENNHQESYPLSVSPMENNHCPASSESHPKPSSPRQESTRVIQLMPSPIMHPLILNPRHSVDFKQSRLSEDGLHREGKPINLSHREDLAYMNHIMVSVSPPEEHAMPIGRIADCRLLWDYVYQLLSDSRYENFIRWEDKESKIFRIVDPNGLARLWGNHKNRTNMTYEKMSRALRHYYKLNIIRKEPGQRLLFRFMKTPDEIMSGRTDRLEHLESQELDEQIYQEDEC
Method in brief: as §1

| Sequence | binding signal (ERF) | binding signal (ETV3L) | binding signal (ETS2) | binding signal (SPDEF) | binding signal (ETV7) | binding signal (ELF5) | binding signal (ETV3) | binding signal (ETV6) |
| --- | --- | --- | --- | --- | --- | --- | --- | --- |
| CGTCTT | 1.24 fold enrichment (6-mer frequency, TF over GST control) | 1.4 fold enrichment (6-mer frequency, TF over GST control) | 1.4 fold enrichment (6-mer frequency, TF over GST control) | 1.48 fold enrichment (6-mer frequency, TF over GST control) | 1.41 fold enrichment (6-mer frequency, TF over GST control) | 1.5 fold enrichment (6-mer frequency, TF over GST control) | 1.44 fold enrichment (6-mer frequency, TF over GST control) | 1.5 fold enrichment (6-mer frequency, TF over GST control) |
| ACTGCC | 1.4 fold enrichment (6-mer frequency, TF over GST control) | 1.46 fold enrichment (6-mer frequency, TF over GST control) | 1.29 fold enrichment (6-mer frequency, TF over GST control) | 1.46 fold enrichment (6-mer frequency, TF over GST control) | 1.34 fold enrichment (6-mer frequency, TF over GST control) | 1.43 fold enrichment (6-mer frequency, TF over GST control) | 1.46 fold enrichment (6-mer frequency, TF over GST control) | 1.4 fold enrichment (6-mer frequency, TF over GST control) |
| CAACCT | 1.26 fold enrichment (6-mer frequency, TF over GST control) | 1.13 fold enrichment (6-mer frequency, TF over GST control) | 1.2 fold enrichment (6-mer frequency, TF over GST control) | 1.19 fold enrichment (6-mer frequency, TF over GST control) | 1.09 fold enrichment (6-mer frequency, TF over GST control) | 1.2 fold enrichment (6-mer frequency, TF over GST control) | 1.1 fold enrichment (6-mer frequency, TF over GST control) | 1.18 fold enrichment (6-mer frequency, TF over GST control) |
| GATGGT | 1.22 fold enrichment (6-mer frequency, TF over GST control) | 1.19 fold enrichment (6-mer frequency, TF over GST control) | 1.13 fold enrichment (6-mer frequency, TF over GST control) | 1.04 fold enrichment (6-mer frequency, TF over GST control) | 1.06 fold enrichment (6-mer frequency, TF over GST control) | 1.08 fold enrichment (6-mer frequency, TF over GST control) | 1.12 fold enrichment (6-mer frequency, TF over GST control) | 1.1 fold enrichment (6-mer frequency, TF over GST control) |
| CGTCAA | 1.13 fold enrichment (6-mer frequency, TF over GST control) | 1.09 fold enrichment (6-mer frequency, TF over GST control) | 1.16 fold enrichment (6-mer frequency, TF over GST control) | 1.15 fold enrichment (6-mer frequency, TF over GST control) | 1.09 fold enrichment (6-mer frequency, TF over GST control) | 1.08 fold enrichment (6-mer frequency, TF over GST control) | 1.06 fold enrichment (6-mer frequency, TF over GST control) | 1.15 fold enrichment (6-mer frequency, TF over GST control) |
| GGATTT | 1.17 fold enrichment (6-mer frequency, TF over GST control) | 1.21 fold enrichment (6-mer frequency, TF over GST control) | 1.24 fold enrichment (6-mer frequency, TF over GST control) | 1.57 fold enrichment (6-mer frequency, TF over GST control) | 1.07 fold enrichment (6-mer frequency, TF over GST control) | 1.38 fold enrichment (6-mer frequency, TF over GST control) | 1.21 fold enrichment (6-mer frequency, TF over GST control) | 1.3 fold enrichment (6-mer frequency, TF over GST control) |
